IL1B secr inh – blocks inflammasome-driven IL-1 beta release. 360,000 compounds, 4.7% hits. THP-1 LPS/ATP IL-1B secretion, AlphaLISA, 16 h; hits give low values. activity change, % at 57.5 µM. AID 743279; in the data active means activity change below about -50%; inconclusive means mostly about -30% to -49%; further: on the % scale 0 is the no-effect control and ±100 the full control effect
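THP-1 cells pretreated 1 hr with compounds (up to 57.5 uM final), then stimulated with LPS (250 ng/mL final) plus ATP (1.25 mM final); secreted IL-1B measured by AlphaLISA after 16 hr, decreased signal indicating inhibition.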
MCF10A rerep – inducers of DNA re-replication in MCF 10A breast cells; MCF 10A DNA re-replication, Hoechst nuclear intensity, 48 h; Potency, µM (series often up to 46.1 µM), for inactives: at the highest dose activity, positive = re-replication, most hits filed as activators; 350,000 compounds, 2.9% hits; AID 624296; further: potency means the concentration at half of the fitted maximal effect; % of control where 0% means no effect; nearly all actives have a fitted effect of over 50% in size
SW480 rerep – induces DNA re-replication in SW480 colon adenocarcinoma cells. AID 624297. Potency, µM (doses to about 46.1 µM), without a hit: at the highest dose re-replication activation, actives largely listed as activators. SW480 DNA re-replication, Hoechst DNA content imaging, 48 h. 340,000 compounds, 1.8% hits; further: potency means the concentration at half of the fitted maximal effect; % of control where 0% means no effect; nearly all actives have a fitted effect of over 55% in size
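Image-based read-out: total Hoechst fluorescence of nuclei (405 nm excitation, 500-530 nm emission), with hits raising the fraction of high-intensity nuclei. SW480 colon cells incubated 48 hr with compounds at 37 C.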
KB-V1 cytotox – kills drug-selected multidrug resistant KB-V1 cells | 400,000 compounds, 3.4% hits | Potency, µM (top dose mostly 46.1 µM), usual class: cytotoxic | KB-V1 MDR cells viability, CellTiter-Glo, 72 h; further: potency means the concentration at half of the fitted maximal effect; on the % scale 0 is the no-effect control and ±100 the full control effect; nearly all actives have a fitted effect of over 60% in size
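Compound-treated KB-V1 multidrug-resistant cells, 72 h, 37 degrees C; viability by CellTiter-Glo. Fitted qHTS curves give the values.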
KB-3-1 tox – kills parental KB-3-1 adenocarcinoma cells. KB-3-1 viability, CellTiter-Glo ATP luminescence, 72 h. Potency, µM (top dose mostly 46.1 µM), actives largely listed as cytotoxic. 400,000 compounds, 1.4% hits; further: potency means the concentration at half of the fitted maximal effect; on the % scale 0 is the no-effect control and ±100 the full control effect; nearly all actives have a fitted effect of over 60% in size
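Luminescent ATP read-out (CellTiter-Glo) measures survival of drug-naive KB-3-1 cells after 72 h compound exposure at 37 °C. Titration series was screened from lowest to highest concentration, with DMSO vehicle plates as background controls.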
An asterisk follows results filed as active; i = inactive; u = inconclusive; x = no result shown; ! = repeats disagree; [ ] = another dose, or the depositor's remark. This is a sample that favours compounds with a hit; in the whole collection about 9.9% have one here. Unless noted, the call rests on the fitted dose curve; in most records, active means well fitted curve in the direction sought with a large enough effect; inconclusive means small, poorly fitted or top-dose-only effect, or another doubt; inactive means no such curve, though single readings can be large; an effect the other way counts as inactive or inconclusive.

SMILES | IL1B secr inh | MCF10A rerep | SW480 rerep | KB-V1 cytotox | KB-3-1 tox
COc1ccc(COC(=O)c2ccc(Br)c(S(=O)(=O)N3CCOCC3)c2)cc1F | 6 | 18% | -1% | i | i
CN1OC[C@@H]2CN(S(=O)(=O)c3cc(Cl)cc(Cl)c3)[C@H](c3ccc(-c4ccc(C#N)cc4)cc3)C[C@@H]21 | 17 | x | x | i | i
Cc1nc(NC(=O)c2cccc(Cl)c2)sc1C(=O)N1CCCCC1 | u | -3% | -2% | i | i
CC(C)CN(C[C@@H](O)[C@H](Cc1ccccc1)NC(=O)O[C@H]1CO[C@H]2OCC[C@H]21)S(=O)(=O)c1ccc(N)cc1 | x | -2% | u | x | x
O=C(c1cc(-c2ccncc2)nc2ccc(Br)cc12)N1CCN(Cc2ccc3c(c2)OCO3)CC1 | -63* | u | -1% | u | i
CC1(C)CC(=O)C=C(c2ccc(-c3ccc4[nH]ccc4c3)cc2)C1=O | -15 | x | x | u | 8.2µM*
COc1ccc2nc(-n3c(O)c(C4=c5ccccc5=NC4=O)[nH]c3=S)sc2c1 | -6 | 4% | 0% | i | i
COc1ccc(CN(C(=S)Nc2ccccc2)C2CC(=O)N(c3ccccc3)C2=O)cc1 (stereo not given) | 23 | u | -1% | 4.6µM* | i
Cc1ccc(-c2nnc(CN3CCCCC3C)o2)cc1 (stereo not given) | 8 | -5% | 0% | i | i
CC(=O)c1ccc(C(=O)N(CCCN(C)C)c2nc3c(C)c(C)ccc3s2)cc1 | x | x | x | i | i
C/C=C/c1ccc(O)c(OC)c1 | -4 | 8% | -1% | i | i
Cc1ccc(NC(=O)N2CCN(c3nnc(C)c4c(C)n(-c5ccc(Cl)cc5)nc34)CC2)c(C)c1 | x | x | x | i | i
CC(C)OCCCNC(=O)CN1C(=O)c2cccnc2Sc2ccccc21 | x | x | x | i | i
CCCS(=O)(=O)c1nc(S(=O)(=O)c2ccc(C)cc2)c(N2CCCCC2)s1 | -27 | x | x | i | i
Cc1ccc(S(=O)(=O)N(CC2CO2)c2cccc([N+](=O)[O-])c2)cc1 (stereo not given) | -14 | u | 18µM* | i | u
COc1ccc(C2=NS(=O)(=O)N(C)C(C(=O)Nc3ccc(C(C)=O)cc3)=C2)cc1OC | -97* | 16% | -15% | i | i
N[C@@H](Cc1cc(I)c(Oc2ccc(O)c(I)c2)c(I)c1)C(=O)O | 63 | 21µM*! | -7% | i | u
O=C(CNCC1CCCO1)Nc1ccc(N2CCCCCC2)cc1 (stereo not given) | 0 | -3% | 7% | 21µM* | i
CCC(Sc1nnc(C)n2c1cc1occc12)C(=O)Nc1ccccc1F (stereo not given) | x | x | x | u | i
c1ccc(N2CCN(c3nc(-c4cccs4)nc4ccccc34)CC2)cc1 | -58* | 23µM* | -1% | i | i
COCCNC(=O)CN(C(=O)CCC(=O)Nc1ccccn1)c1ccc(C)cc1C | 16 | -4% | -14% | i | i
OCCNc1nc(Nc2cccc(O)c2)nc2ccccc12 | -105* | -4% | -24% | i | i
COc1ccc(N=C2NN=C(c3ccc4c(c3)OCCO4)CS2)cc1 | u | 8% | 13%[9.22 µM] | u | i
CCn1c(SCC(=O)Nc2cc(C(C)(C)C)nn2-c2ccccc2)nnc1-c1cccs1 | -83* | -4% | u | u | i
Cc1nc(C)n(CC(O)COc2ccc3ccccc3c2)n1 (stereo not given) | 15 | 0% | -4% | 21µM* | i
SMILES | IL1B secr inh | MCF10A rerep | SW480 rerep | KB-V1 cytotox | KB-3-1 tox
Cn1c(NCCCN2CCOCC2)nc2c1c(=O)n(Cc1ccc(Cl)cc1)c(=O)n2C | -3 | 19% | -1% | 18µM* | i
O=C(NN1CCN(Cc2ccccc2Cl)CC1)c1ccc(Br)cc1 | 6 | u | 1% | u | i
CC(=O)Oc1ccc(C#C/C=C2\c3ccccc3C(=O)N2c2ccccc2)cc1 | -100* | u | u | i | u
Cc1ccc(CNC(=O)C2c3ccccc3C(=O)N3CCc4ccccc4C23)o1 (stereo not given) | -4 | 18µM* | u | i | i
CCCC(=O)N1CCCC1(C)C(=O)Nc1cccc(OC(C)C)c1 (stereo not given) | 20 | x | x | i | i
CCc1cc(=O)oc2cc3occ(C)c3cc12 | -3 | 0% | 4% | u | i
S=C(NN=Cc1ccccn1)N(Cc1ccccn1)Cc1ccccn1 | 59 | 13µM* | 5.8µM* | u | 6.5µM*
CCCCc1c(-c2ccccc2OC)ncn1C1CCCC1 | -18 | x | x | 13µM* | 18µM*
CN(C)c1ccc(/C=C/c2ccnc3ccccc23)cc1C=O | x | x | x | i | i
COc1ccc(CCNC(=O)[C@H](C)N2C(=O)N3CCc4c([nH]c5ccccc45)[C@@]3(C)C2=O)cc1OC | 1 | 8% | -1% | u | u
Cc1noc2ncnc(NCCc3ccccc3)c12 | x | x | x | i | u
CCc1nc2ccc(C(=O)Nc3cccc(NS(C)(=O)=O)c3)cn2c1N(C)C(=O)c1cccc(OC)c1 | -78* | x | x | u | i
COc1ccc(-c2csc(NC(=S)NC(=O)/C=C/c3ccc(C(C)C)cc3)n2)cc1OC | -17 | 0% | u | i | i
Cc1ccc(NS(=O)(=O)c2cccc(C(=O)N3CCCCCCC3)c2)cc1 | -3 | 29% | -15% | u | i
CCOC(=O)c1c(C)c(C(=O)NCc2ccc(Cl)cc2)c(C)n1CC | x | x | x | u | i
CC(=NNC(=S)N1CCN(C2CCCCCC2)CC1)c1ccccn1 | -98* | 16µM* | u | u | u
O=c1c2ccccc2ncn1-c1ccc(Br)cc1[N+](=O)[O-] | 82 | u | 5.8µM* | i | i
CC1Cn2c(nnc2C23CC4CC(CC(C4)C2)C3)S1 (stereo not given) | 18 | 15µM* | u | i | i
O=S(=O)(O)c1ccc(N2N=C(c3ccccc3)CC2c2ccccc2)cc1 (stereo not given) | -4 | 15% | 15µM* | i | i
Cc1ccc2nsnc2c1NC(=O)Cc1ccc(Cl)cc1 | 8 | 7% | 11% | i | i
N#Cc1ccccc1Cn1c(=O)n(CCCCC(=O)NCc2ccc3c(c2)OCO3)c(=O)c2ccccc21 | x | x | x | i | i
CN(C)C(=O)c1cccc(-c2cccc(-c3nc(C(=O)NCc4ccccc4)cc4c3[C@@H](CCO)N(S(=O)C(C)(C)C)C4)c2)c1 (stereo not given in full) | -55* | x | x | i | u
